# Compound activity as filed in PubChem.
# LmPK inhibitor: qHTS Assay for Inhibitors of Leishmania Mexicana Pyruvate Kinase (LmPK) | 290,000 compounds, 0.37% hits | purified LmPK, Kinase-Glo ATP luminescence, 1 h | Potency, µM (top dose mostly 57.5 µM), for the others: top-dose activity change, negative = inhibition, most hits filed as inhibitors; also: potency is read from the fitted curve at half-maximal effect; % is scaled to controls: 0 for no effect and ±100 for the full control effect
# Target sequence (Q27686 whole entry, looked up): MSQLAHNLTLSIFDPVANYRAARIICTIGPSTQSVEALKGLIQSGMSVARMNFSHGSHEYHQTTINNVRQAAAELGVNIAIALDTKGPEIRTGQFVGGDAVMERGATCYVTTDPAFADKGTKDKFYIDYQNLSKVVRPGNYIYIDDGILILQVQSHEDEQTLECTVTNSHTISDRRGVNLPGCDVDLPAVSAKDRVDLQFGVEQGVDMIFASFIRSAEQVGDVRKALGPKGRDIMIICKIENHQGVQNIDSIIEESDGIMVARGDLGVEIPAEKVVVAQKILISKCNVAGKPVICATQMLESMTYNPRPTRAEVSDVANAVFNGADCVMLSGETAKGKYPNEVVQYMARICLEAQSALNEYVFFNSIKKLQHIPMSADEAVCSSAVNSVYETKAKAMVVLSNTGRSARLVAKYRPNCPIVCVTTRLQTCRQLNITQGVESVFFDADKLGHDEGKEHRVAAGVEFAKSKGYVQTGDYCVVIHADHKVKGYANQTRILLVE
#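 Purified LmPK (0.1 nM) with 0.5 mM PEP and 0.1 mM ADP in imidazole buffer pH 7.2 with MgCl2/KCl, 1 h at room temperature. ATP formed was read by luciferase luminescence and normalized to no-enzyme and uninhibited controls.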
# CHX counter: Cycloheximide Counterscreen for Small Molecule Inhibitors of Shiga Toxin. 300,000 compounds, 12% hits. cell reporter, cycloheximide protein synthesis inhibition counterscreen. max response, %; in the data active = max response mostly above about 13%, no sharp cut-off; inactive = mostly below about 14%; also: read at 38.3 µM for the half of the compounds with a filed dose; 0% is about no effect
# FBPA Giardia inh: qHTS Assay for Inhibitors of Fructose-1,6-bisphosphate Aldolase from Giardia Lamblia. purified Giardia FBPA. Potency, µM (doses to about 59.6 µM), inactives show top-dose activity, negative = inhibition, most hits filed as inhibitors. 290,000 compounds, 0.71% hits; also: potency is read from the fitted curve at half-maximal effect; % is scaled to controls: 0 for no effect and ±100 for the full control effect; nearly all actives have a fitted effect of over 55% in size
#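 40 nM FBPA preincubated 10 min at RT with compound (up to 57.5 uM final), then substrate plus GAPDH/TPI/NAD/arsenate coupling and diaphorase/resazurin added. Fluorescence read after 20 min at RT, 525/598 nm.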
# Shiga inhibitor: A qHTS for Small Molecule Inhibitors of Shiga Toxin; inhibition, % at 38.7 µM; 290,000 compounds, 9.2% hits; Vero cells, Shiga toxin protein synthesis inhibition reporter; in the data active = inhibition mostly above about 28%, no sharp cut-off; inactive = mostly below about 43%; also: 0% is about no effect
# NS1 inh: qHTS Assay for Inhibitors of Influenza NS1 Protein Function; Potency, µM (highest dose often 46.1 µM), for inactives: at the highest dose activity, positive = more growth; 270,000 compounds, 0.4% hits; AID 2326, 2010; calls by dose curve; also: potency is read from the fitted curve at half-maximal effect; actives are rising curves; nearly all actives have a fitted effect of over 50% in size
#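 Compounds were scored for reversing the slow growth caused by influenza A NS1 in S. cerevisiae, measured by optical density at 600 nm. Assay medium contained 2% galactose at pH 6.0; NS1-free yeast of the same strain were the positive control.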
# Starred values were filed as active, the others as inactive; ? = inconclusive; . = not tested or not shown; [ ] = remark or other dose. Only some compounds are listed: those with a hit (about 14% of all), similar ones and a draw of the others. Unless noted, calls follow the shape of the dose curve; as a rule, active = well fitted curve in the direction sought with a large enough effect; inconclusive = small, poorly fitted or top-dose-only effect, or another doubt; inactive = no such curve, though single readings can be large; an effect the other way counts as inactive or inconclusive.
SMILES,LmPK inhibitor,CHX counter,FBPA Giardia inh,Shiga inhibitor,NS1 inh
COc1ccc(/C=C2\SC(=O)N(CC(=O)NC3CCS(=O)(=O)C3)C2=O)cc1 (stereo not drawn),-1%,-5,-3%,-6,7%
CCCCCCCOC(=O)c1ccc(OC(=O)c2cccnc2)cc1,5%,16*,-5%,53,7%
CCOCCc1nnc(NC(=O)CCC2CCCCC2)s1,0%,-3,1%,27,-4%
COc1cc2c(cc1OC)CN(C(=O)/C=C/c1cccc([N+](=O)[O-])c1)CC2,-2%,5,2%,-9,-20%
Cc1[nH]c2ccccc2c1C(=O)CSc1ccccc1,5%,28*,-9%,4,4%
O=C(CCN1C(=O)c2ccccc2S1(=O)=O)Nc1ccccc1,0%,1,4%,-5,1%
COc1ccc(OCc2cc(C(=O)NCC(C)Oc3cccnc3)no2)c(Cl)c1 (stereo not drawn),-3%,32*,.,43*,-49%
O=C(NCCCn1ccnc1)C(=O)Nc1ccccc1,-4%,16*,1%,28,5%
Clc1ccc(-c2cn3c(n2)CCC3)cc1,-22%,28*,6%,73,-3%
Cc1ccc(C(=O)CSc2cc(C)[nH]c(=O)n2)cc1,-6%,37*,.,84*,16%
CC(C)(C)c1ccc2c(c1)OC(C(=O)N/N=C\c1ccc(-c3cccc(C(=O)O)c3)o1)CO2 (stereo not drawn),16%,70*,3%,148*,-10%
COc1ccc(NS(=O)(=O)c2cnc[nH]2)cc1,4%,-3,-1%,-9,.
Cn1ncc2c(NNC(=O)c3ccc(O)cc3)ncnc21,-11%,16,0%,1,.
O=[N+]([O-])c1cccc(-c2ccc(/C=N/NC(=S)NCc3ccco3)o2)c1,7%,5,3%,26,1%
COc1ccc(/C=C2\NC(=S)N(CC3CCCO3)C2=O)c(OC)c1 (stereo not drawn),-2%,23*,-13%,34,-10%
c1ccc(CSc2nnc3c(n2)OC(c2ccco2)Nc2ccccc2-3)cc1 (stereo not drawn),-3%,26*,1%,86*,17%
Cc1cccc(C(=O)NC(=S)Nc2ccc(S(=O)(=O)N3CCN(C)CC3)cc2)c1,1%,10,?,-5,-1%
Cc1cc2cc(OCC(=O)O)ccc2n1C,2%,-3,0%,-2,26%
O=C(Nc1ccno1)Nc1ccc(Cl)cc1Cl,4%,11*,-11%,6,-47%
COc1cc(-c2noc(-c3cccc(Cl)c3)n2)cc(OC)c1OC,-3%,-1,5%,-9,-1%
NC(=O)c1ccccc1NC(=S)NC(=O)c1ccc(Br)o1,2%,35*,?,56*,-16%
Clc1ccc(/C=N\Nc2ccccc2)cc1,-3%,12,1%,27*,-7%
CC(C)C(=O)N1CCC(n2nccc2NC(=O)CCc2ccccc2)CC1,2%,-3,12%,-3,-7%
Cc1cccc(Nc2ccc([N+](=O)[O-])cc2C(=O)O)c1,1%,28*,-12%,-7,-25%
COc1ccc2oc(=O)c(C(=O)NCc3ccc4c(c3)OCO4)cc2c1,2%,-4,-12%,18,-4%
SMILES,LmPK inhibitor,CHX counter,FBPA Giardia inh,Shiga inhibitor,NS1 inh
Nc1nonc1C(=O)N/N=C/c1ccc([N+](=O)[O-])o1,-7%,44*,?,76*,.
O=C(NCC1CC1(Cl)Cl)Nc1ccc(Cl)c(Cl)c1 (stereo not drawn),6%,15,-15%,94*,-86%
Cc1ccc(C(=O)Cn2nc(C)c([N+](=O)[O-])c2C)c(C)c1,1%,20*,-3%,57*,.
O=C(NC1CCOc2ccccc21)c1ccccn1 (stereo not drawn),-1%,-3,4%,-11,-2%
CCS(=O)(=O)N1Cc2ccccc2CC1C(=O)Nc1ccc(C)cc1 (stereo not drawn),-5%,13,11%,49,0%
COc1cccc(-c2ccc(NC(=O)C3CCCN(Cc4cnc(N(C)C)s4)C3)cc2)c1 (stereo not drawn),-9%,30*,.,5,-5%
CCc1ccc(CNc2ccc(O)cc2)cc1,-1%,9,4µM*,14,27%
O=C(N/N=C/c1ccc(O)cc1)c1cc(-c2ccccc2)nc2ccccc12,2%,34*,-2%,65*,-2%
CCS(=O)(=O)N1CCN(c2cc3c(cc2[N+](=O)[O-])n(C)c(=O)n3C)CC1,1%,6,-1%,34,.
CCN(CC)c1ccc(/C=N/NS(=O)(=O)c2ccc(C)c([N+](=O)[O-])c2)cc1,3%,3,0%,-2,-7%
COc1ccc(-n2nc(C(=O)NCC(=O)N3CCC(C)CC3)c3ccccc3c2=O)cc1,-1%,33*,2%,48*,18%
O=C(NCc1ccncc1)C(=O)NCC1OCCCN1S(=O)(=O)c1cc(F)ccc1F (stereo not drawn),-10%,-3,.,-29,11%
Cc1cc(N)c2cc(OCCOc3ccc4nc(C)cc(N)c4c3)ccc2n1,.,.,.,.,-43%
Cc1ccc(-c2nnc(SCC(=O)N3CCCC3)o2)cc1,3%,17*,-1%,56,6%
O=C(CC1SC(=Nc2ccccc2)N(Cc2ccccn2)C1=O)Nc1ccc(Br)cc1 (stereo not drawn),1%,20*,-9%,48*,?
CCOC(=O)c1cc(CC)sc1/N=C/C1C(=O)NC(=S)NC1=O,-2%[11.5 µM],10,18µM*,-9,.
CCOC(=O)CCC(=O)NCc1ccc2c(c1)cc(C)n2C,0%,1,-22%,-26,-8%
N#Cc1cccc(NC(=O)N2CC[C@@]3(CCCN(C(=O)c4ccco4)C3)C2)c1,.,.,1%,.,.
O=C(Nc1ccc2c(c1)OCO2)c1ccc(Br)s1,-8%,35*,-17%,45*,-9%[9.22 µM]
CCN1C(=O)c2c(C)nc3ccccc3c2C1=O,0%,-3,-8%,-6,-12%
O=C(NCc1cccc(Cl)c1)C1CCC(=O)N(CCCN2CCCC2=O)C1 (stereo not drawn),-1%,11,0%,-2,-3%
COCCC(=O)N1CCC(Oc2ccc(C(=O)N(C)CCCC3CCCC3)cc2)CC1,2%,26*,-5%,57*,-25%
CN(C(=O)COC(=O)c1ccc(=O)n(Cc2ccccc2)n1)c1ccccc1,2%,-1,0%,2,2%
Cc1scc(C(=O)N/N=C/c2ccco2)c1C,-8%,29*,-9%,53*,-3%
O=C(N/N=C\c1ccc2c(c1)OCO2)c1ccco1,14µM*,28*,1%,59*,-12%
Cc1cc(C)n(-c2nc3ccccc3c(=O)n2OCc2ccc(F)cc2)n1,0%,18*,-14%,22,-33%
NC(=O)c1nn(-c2ccc(Cl)cc2Cl)c(=O)cc1O,3%,-1,5%,-14,.
COC(=O)c1c(NC(=O)c2nc3ccccc3s2)sc2c1CCN(C(C)=O)C2,10%,-6,-6%,-5,-75%
COC(=O)c1sc(-c2ccc(Cl)cc2)cc1NC(=O)CSCC(=O)O,1%,-2,20%,1,7%
COc1ccccc1Cc1nc(-c2ccncc2)no1,-4%,20*,4%,21,-8%
